Calls of active or inactive are those of the source. A call without a number means that no potency is given here. The call rests on the fitted dose curve.
The molecules below were run against Thyrotropin-releasing hormone receptor (Homo sapiens) (UniProt P34981) (assay: qHTS assay to identify small molecule agonists of the thyrotropin-releasing hormone receptor (TRHR) signaling pathway (AID 1346891)). Conditions: TRHR-HEK293 calcium fluorescence, agonist mode; series mostly up to 57.6 µM.
Excerpt: National Center for Advancing Translational Sciences [NCATS] NIH Chemical Genomics Center [NCGC] U.S. Environmental Protection Agency [EPA] National Institutes of Environmental Health Sciences [NIEHS] National Toxicology Program [NTP] Assay overview: Thyrotropin-releasing hormone (TRH) receptor (TRHR) is a G-protein-coupled receptor which binds the tripeptide thyrotropin releasing hormone. TRHR is found in the brain and, when bound by TRH, acts (through phospholipase C) to increase intracellular inositol trisphosphate. It plays a crucial role in the anterior pituitary where it controls the synthesis and secretion of thyroid stimulating hormone and prolactin. The TRHR-Hek293 assay is a cell-based assay, and it has the potential to screen G protein-coupled receptors. A compound/drug can either activate (agonist) or suppress (antagonist) GPCRs that can be monitored by levels of intracellular calcium. Using this assay, the Tox21 10K compound library was screened to identify potential TRHR agonists.
Assay Protocol Summary: The TRHR-Hek293 cells were dispensed at 1500cells/4uL/well in 1536-well black-clear bottom plates using a Multidrop dispenser. After the assay plates were incubated at a 37 C/5% CO2 incubator for 18 hours, 4 uL of Dye-Loading Solution was added to each well. The plates were incubated at 37 C for 2 hours. For agonist mode, 23 nL of compounds dissolved in DMSO, positive controls or DMSO only was transferred to the assay plate by a pin tool. The fluorescence intensity in the plates was measured using FDSS 7000EX kinetic plate reader for 3 min at 1 sec intervals. Each test compound was measured at 15 concentrations and in triplicates.
Potency means the concentration at half of the fitted maximal effect.

Sequence of Thyrotropin-releasing hormone receptor (Homo sapiens) (P34981 whole entry, looked up): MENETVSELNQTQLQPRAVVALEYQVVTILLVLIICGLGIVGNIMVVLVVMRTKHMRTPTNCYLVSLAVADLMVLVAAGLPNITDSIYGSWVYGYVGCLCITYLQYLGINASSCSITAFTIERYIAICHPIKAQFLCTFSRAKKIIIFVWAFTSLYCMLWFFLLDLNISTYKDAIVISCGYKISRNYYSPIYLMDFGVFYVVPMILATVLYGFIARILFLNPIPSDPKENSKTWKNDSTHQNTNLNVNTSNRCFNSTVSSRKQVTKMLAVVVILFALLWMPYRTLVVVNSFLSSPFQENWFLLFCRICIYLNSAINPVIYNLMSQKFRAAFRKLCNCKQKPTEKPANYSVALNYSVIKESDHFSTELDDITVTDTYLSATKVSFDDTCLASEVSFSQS

Compound | Potency
C=CC(C)(O)CCC=C(C)C (stereo not given) | inactive
C=C1C[C@H]2[C@@H]3C=C(C)C4=CC(=O)CC[C@]4(C)[C@H]3CC[C@]2(C)[C@@]1(OC(C)=O)C(C)=O | inactive
O=C(CCCN1CCC(O)(c2ccc(Cl)cc2)CC1)c1ccc(F)cc1 | inactive
Cc1ccc(C(C)(C)C)cc1 | inactive
CC(=O)Oc1c(C)c(C)c2c(c1C)CC[C@@](C)(CCC[C@H](C)CCC[C@H](C)CCCC(C)C)O2 | inactive
ClC/C=C/CCl | inactive
Cc1cccc(Nc2ccccc2C(=O)O)c1C | inactive
COc1ccc(-c2coc3cc(O)cc(O)c3c2=O)cc1 | inactive
CC1(C)C(C=C(Cl)Cl)C1C(=O)OCc1cccc(Oc2ccccc2)c1 (stereo not given) | inactive
O=C(O)COCCN1CCN(C(c2ccccc2)c2ccc(Cl)cc2)CC1 (stereo not given) | inactive
CC(=O)O[C@]1(C(C)=O)CC[C@H]2[C@@H]3C=C(Cl)C4=CC(=O)CC[C@]4(C)[C@H]3CC[C@@]21C | inactive
C=C[C@H]1CN2CC[C@H]1C[C@H]2[C@H](O)c1ccnc2ccc(OC)cc12 | inactive
Brc1nc2ccccc2s1 | inactive
CN(C)/N=N/c1nc[nH]c1C(N)=O | inactive
IC(I)I | inactive
CC/C=C\C/C=C\C/C=C\CCCCCCCC(=O)O | inactive
Nc1ccc2c(c1)C(=O)c1ccccc1C2=O | inactive
NCCS(=O)(=O)O | inactive
COc1ccc(C(=O)c2ccccc2O)c(O)c1 | inactive
O=C1OC2(c3ccccc31)c1cc(I)c(O)c(I)c1Oc1c2cc(I)c(O)c1I | 19.7 µM (active) [middle of 4 runs]

Compound | Potency
Cc1ccc(N)c([N+](=O)[O-])c1 | inactive
Nc1cc([N+](=O)[O-])ccc1C(=O)O | inactive
C=CCCCCCCCCCC | inactive
C/C=C/C(=O)N(CC)c1ccccc1C | inactive
COc1cc([C@H]2Oc3cc([C@H]4Oc5cc(O)cc(O)c5C(=O)[C@@H]4O)ccc3O[C@@H]2CO)ccc1O | inactive
C=C[C@H]1CN2CC[C@H]1C[C@@H]2[C@@H](O)c1ccnc2ccc(OC)cc12 | inactive
C[C@]12CC[C@@H]3c4ccc(O)cc4CC[C@H]3[C@@H]1CC[C@H]2O | inactive
O=C(O)CCCCCCCCCCCC(=O)O | inactive
c1ccc2c(c1)ccc1cc3c(ccc4ccccc43)cc12 | inactive
C=CCNCC=C | inactive
CC(=O)Nc1ccc2c(c1)Cc1cc(NC(C)=O)ccc1-2 | inactive
C1CN(SSN2CCOCC2)CCO1 | inactive
CCCCCCCCCCCCO | inactive
Cc1ccc2c(c1)C(=O)OC2=O | inactive
COCCOCCOCCO | inactive
CC1=CC(C)(C)Nc2ccccc21 | inactive
CN1CCOCC1 | inactive
CCCCCCCCCCCCCO | inactive
CC(C)=CCO | inactive
c1ccc2ncccc2c1 | inactive

From PubChem BioAssay (Tox21)
